Reference: PubChem BioAssay (NCATS)
Inconclusive results are not listed. The source made the active and inactive calls. Calls follow the shape of the full dose curve.

Test: VSVG counterscreen qHTS to identify inhibitors of SARS-CoV-2 cell entry (AID 1645847); also: nearly all actives have a fitted effect of over 65% in size
Details: VSV-G pseudotyped particle entry, luciferase; series mostly up to 57.2 µM
In short: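 HEK293-ACE2 cells (Expi293F stably expressing human ACE2) were pretreated with compound for 1 h at 37 °C, then infected with MLV-based VSV-G pseudotyped particles for 48 h. Luciferase luminescence was normalized to VSV-G PP and bald PP wells.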
Potency is read from the fitted curve at half-maximal effect.

SMILES	Potency
Clc1ccccc1C(c1ccccc1)(c1ccccc1)n1ccnc1	19.2 µM (active)
Oc1ccc(Cl)cc1Cc1cc(Cl)ccc1O	3.83 µM (active)
COC(=O)C1=C(C)NC(C)=C(C(=O)OC(C)(C)CN(C)CCC(c2ccccc2)c2ccccc2)C1c1cccc([N+](=O)[O-])c1 (centres undefined)	21.5 µM (active)
CCCCCC(=O)O[C@]1(C(C)=O)CC[C@H]2[C@@H]3CCC4=CC(=O)CC[C@]4(C)[C@H]3CC[C@@]21C	24.1 µM (active)
COC(=O)[C@H]1[C@H]2C[C@@H]3c4[nH]c5cc(OC)ccc5c4CCN3C[C@H]2C[C@@H](OC(=O)/C=C/c2ccc(O)c(OC)c2)[C@@H]1OC	19.2 µM (active)
O[C@@H](COc1cccc2ncccc12)CN1CCN(C2c3ccccc3[C@@H]3[C@H](c4ccccc42)C3(F)F)CC1 (some centres undefined)	0.171 µM (active)
CCCCCCCCCCCCCCCCC(C(=O)O)C(O)(CC(=O)O)C(=O)O (centres undefined)	inactive
CCOC(=O)C1=C(C)NC(C)=C(C(=O)OCC)C1c1ccccc1/C=C/C(=O)OC(C)(C)C	1.21 µM (active)
Oc1c(Cl)cc(Cl)cc1Sc1cc(Cl)cc(Cl)c1O	4.82 µM (active)
